Assay [1] can be described thus: qHTS of pediatric cancer cell lines to identify multiple opportunities for drug repurposing: Primary screen for SJ-GBM2 cells (AID 1347091). Also: potency is read from the fitted curve at half-maximal effect. The procedure, abridged:
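Eight- or eleven-point concentration series, 48 h treatment at 37 degrees C in growth media; readout CellTiter-Glo luminescence. Potency and efficacy were taken from the concentration-response curves.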
For orientation: In qHTS, concentration-response curves come from the screen itself.

Assay [2] is described as follows: qHTS of pediatric cancer cell lines to identify multiple opportunities for drug repurposing: Primary screen for A673 cells (AID 1347092). Also: nearly all actives have a fitted effect of over 45% in size. Also: potency is read from the fitted curve at half-maximal effect. The procedure, abridged: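 Luminescence from CellTiter-Glo, taken after 15 min at room temperature, served as the proxy for metabolically active cells following 48 h treatment. Both potency and efficacy were taken from curves fitted to the titration data.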

Assay [3] is described as follows: qHTS of pediatric cancer cell lines to identify multiple opportunities for drug repurposing: Primary screen for SK-N-MC cells (AID 1347093). Also: potency is read from the fitted curve at half-maximal effect. The procedure, abridged:
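Metabolically active cells were quantified by ATP-dependent luminescence (CellTiter-Glo, 15 min at room temperature) following 48 h treatment. Cells had been plated at 500-1,000 per well and settled for 5 h beforehand.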

The nature of assay [4]: qHTS of pediatric cancer cell lines to identify multiple opportunities for drug repurposing: Primary screen for NB-EBc1 cells (AID 1347095). Also: potency is read from the fitted curve at half-maximal effect. The method in brief: (§1)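 Viability was measured as metabolically active cells after 48 hours of treatment, read by CellTiter-Glo luminescence. Compounds were tested at multiple final concentrations, giving concentration-response curves.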

Assay [5] in a line: qHTS of pediatric cancer cell lines to identify multiple opportunities for drug repurposing: Primary screen for Saos-2 cells (AID 1347097). Also: nearly all actives have a fitted effect of over 40% in size. Also: potency is read from the fitted curve at half-maximal effect. The method in brief:
as §1

Assay [6] in a line: qHTS of pediatric cancer cell lines to identify multiple opportunities for drug repurposing: Primary screen for SK-N-SH cells (AID 1347098). Also: nearly all actives have a fitted effect of over 65% in size. Also: potency is read from the fitted curve at half-maximal effect. The method in brief:
(§2)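 Cells (500-1,000/well) rested 5 h, then received compounds for 48 h; metabolically active cells were measured by CellTiter-Glo luminescence. Final concentrations spanned up to 46 µM (MIPE, 11-point) or 0.59 nM-46 µM (NPC, 8-point) in primary screens, 11-point in follow-ups.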

A short description of assay [7]: qHTS of pediatric cancer cell lines to identify multiple opportunities for drug repurposing: Primary screen for BT-12 cells (AID 1347101). Also: nearly all actives have a fitted effect of over 25% in size. Also: potency is read from the fitted curve at half-maximal effect. The method in brief:
as §2

The nature of assay [8]: qHTS of pediatric cancer cell lines to identify multiple opportunities for drug repurposing: Primary screen for Rh18 cells (AID 1347102). Also: nearly all actives have a fitted effect of over 65% in size. Also: potency is read from the fitted curve at half-maximal effect. The procedure, abridged:
(§3)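 Cells (500-1,000/well) in growth media were settled 5 h at 37 degrees C, then given compounds for 48 h. Viability was read as CellTiter-Glo luminescence. Primary runs used MIPE at 11 points (0.78 nM-46 µM) and NPC at 8 points (0.59 nM-46 µM); follow-ups used 11 points.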

The nature of assay [9]: qHTS of pediatric cancer cell lines to identify multiple opportunities for drug repurposing: Primary screen for control Hh wild type fibroblast cells (AID 1347106).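 Also: series mostly up to about 46 µM; a drop in luminescence marks cytotoxicity and a rise apparent proliferation; nearly all actives have a fitted effect of over 55% in size.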 The procedure, abridged: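 Viability after 48 h compound treatment at 37C, 500-1,000 cells/well, read as ATP luminescence with CellTiter-Glo. Primary screens used 11-point (MIPE, 0.78 nM-46 µM) or 8-point (NPC, 0.59 nM-46 µM) final concentrations; follow-up screens used 11-point dilutions.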

Assay [10] can be described thus: qHTS of pediatric cancer cell lines to identify multiple opportunities for drug repurposing: Primary screen for Rh30 cells (AID 1347107). Also: series mostly up to about 46 µM; nearly all actives have a fitted effect of over 75% in size. The method in brief: as §3
Assay [11] can be described thus: qHTS of pediatric cancer cell lines to identify multiple opportunities for drug repurposing: Confirmatory screen for NB1643 cells (AID 1347109). Also: nearly all actives have a fitted effect of over 45% in size. Also: potency is read from the fitted curve at half-maximal effect. The procedure, abridged: as §3
A short description of assay [12]: qHTS of pediatric cancer cell lines to identify multiple opportunities for drug repurposing: Primary screen for BT-37 cells (AID 1347094). Also: potency is read from the fitted curve at half-maximal effect. The method in brief:
as §1

Assay [13] in a line: qHTS of pediatric cancer cell lines to identify multiple opportunities for drug repurposing: Primary screen for U-2 OS cells (AID 1347096). Also: nearly all actives have a fitted effect of over 50% in size. The procedure, abridged: as §3
A short description of assay [14]: qHTS of pediatric cancer cell lines to identify multiple opportunities for drug repurposing: Primary screen for LAN-5 cells (AID 1347100). Also: potency is read from the fitted curve at half-maximal effect. The method in brief:
as §3

A short description of assay [15]: qHTS of pediatric cancer cell lines to identify multiple opportunities for drug repurposing: Primary screen for OHS-50 cells (AID 1347103). Also: nearly all actives have a fitted effect of over 40% in size. Also: potency is read from the fitted curve at half-maximal effect. The method in brief:
as §2

A short description of assay [16]: qHTS of pediatric cancer cell lines to identify multiple opportunities for drug repurposing: Primary screen for RD cells (AID 1347104). Also: nearly all actives have a fitted effect of over 55% in size. Also: potency is read from the fitted curve at half-maximal effect. The procedure, abridged: as §1
Assay [17] can be described thus: qHTS of pediatric cancer cell lines to identify multiple opportunities for drug repurposing: Primary screen for MG 63 (6-TG R) cells (AID 1347105). Also: nearly all actives have a fitted effect of over 50% in size. Also: potency is read from the fitted curve at half-maximal effect. The procedure, abridged: as §1
Assay [18] is described as follows: qHTS of pediatric cancer cell lines to identify multiple opportunities for drug repurposing: Primary screen for Rh41 cells (AID 1347108). Also: nearly all actives have a fitted effect of over 70% in size. Also: potency is read from the fitted curve at half-maximal effect. The procedure, abridged:
as §1

The nature of assay [19]: qHTS of pediatric cancer cell lines to identify multiple opportunities for drug repurposing: Primary screen for NB1643 cells (AID 1347099). Also: nearly all actives have a fitted effect of over 50% in size. The procedure, abridged: as §1
The nature of assay [20]: qHTS of pediatric cancer cell lines to identify multiple opportunities for drug repurposing: Confirmatory screen for A673 cells (AID 1347110).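 Also: potency is read from the fitted curve at half-maximal effect; cells exposed to compound for 48 h before the viability read; nearly all actives have a fitted effect of over 65% in size.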 The method in brief:
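qHTS titration format: primary MIPE 0.78 nM-46 µM (11 pts), NPC 0.59 nM-46 µM; confirmation 11 pts. 48 h, CTG luminescence.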

“And” between values parts separate entries of the source, which are not always exact repeats. Equal values may be shown once. Inconclusive results are not listed. The source made the active and inactive calls. Calls follow the shape of the dose curve; as a rule, active = well fitted curve in the direction sought with a large enough effect; inconclusive = small, poorly fitted or top-dose-only effect, or another doubt; inactive = no such curve, though single readings can be large; an effect the other way counts as inactive or inconclusive.

On to `Clc1ccc(C(c2ccccc2Cl)C(Cl)Cl)cc1` (stereo not drawn), for which the Potency entry in assay [1], in assay [6], in assay [7], in [8], in assay [9] and in assay [11] was “inactive” each time. In addition, the Potency in [2] is 23.5 µM (active); in assay [3], 16.6 µM (active); in assay [4], 21.1 µM (active) and 18.7 µM (active); in [5], 16.8 µM (active) and 18.7 µM (active). Moreover, in assay [10], the compound was classed as inactive.

For the compound `NCCc1cnc[nH]1`, the Potency entry in assay [1], in assay [2], in [3], in [12], in assay [4] and in assay [13] was “inactive” throughout. For the same compound, the Potency entry in assay [5], in assay [6], in assay [14], in assay [7], in assay [8] and in assay [15] was “inactive” each time. The Potency result in assay [16], in assay [17], in assay [9] and in [18] was “inactive” in each case.

As for `COc1ccc(CCN(C)CCCC(C#N)(c2ccc(OC)c(OC)c2)C(C)C)cc1OC` (stereo not drawn), the Potency result in [1], in [2], in [3], in assay [12], in assay [4] and in assay [5] was “inactive” throughout. The Potency entry in [6], in [19], in assay [14], in [7], in [8] and in assay [15] was “inactive” throughout. Moreover, the Potency entry in assay [17], in assay [9] and in assay [18] was “inactive” throughout.

For `COc1nc(C)nc(Cl)c1NC1=NCCN1`, the Potency result in assay [1], in assay [2], in assay [12], in [4], in assay [13] and in [5] was “inactive” each time. Besides, the Potency result in assay [6], in assay [14], in assay [7], in assay [8], in [15] and in assay [16] was “inactive” throughout. In addition, the Potency result in assay [17], in assay [9] and in [18] was “inactive” throughout.

As for `O=C1N(c2ccccc2)c2ccccc2C1(Cc1ccncc1)Cc1ccncc1`, the Potency result in assay [1], in assay [2], in assay [3], in assay [12], in assay [4] and in [5] was “inactive” throughout. Moreover, the Potency result in assay [6], in assay [19], in assay [14], in [7], in [8] and in [15] was “inactive” throughout. Further, the Potency entry in assay [17] and in assay [18] was “inactive” in each case. Moreover, the result in [10] was inactive.

As to `CN1CCN(C2=Nc3cc(Cl)ccc3Nc3ccccc32)CC1`, the Potency result in [1], in assay [2], in assay [3], in [12], in assay [4] and in assay [14] was “inactive” each time. Moreover, the Potency result in [7], in assay [8], in [17], in [9] and in [18] was “inactive” in each case. For the same compound, the Potency in [6] is 15.4 µM (active).

Turning to `Nc1ccn([C@H]2CC[C@@H](CO)O2)c(=O)n1`, the Potency entry in [1], in [2], in [12], in [4], in assay [13] and in [6] was “inactive” throughout. The Potency entry in [19], in assay [14], in assay [7], in assay [8], in [15] and in assay [17] was “inactive” throughout. The Potency entry in assay [9] and in [18] was “inactive” in each case. For the same compound, the Potency in [3] is 18.7 µM (active) and 21.1 µM (active). The outcome in assay [10] was inactive.

With `CN1C2CCC1CC(OC(=O)C(CO)c1ccccc1)C2` (stereo not drawn), the Potency result in assay [1], in [2], in assay [3], in assay [12], in [4] and in [13] was “inactive” throughout. Also, the Potency result in assay [19], in assay [14], in [7], in assay [8], in [15] and in assay [17] was “inactive” in each case. Also, the Potency result in assay [9] and in [18] was “inactive” throughout.

On to `O=C(Nc1ccc([N+](=O)[O-])cc1Cl)c1cc(Cl)ccc1O`, for which the Potency was 1.3 µM (active) and 743 nM (active) in assay [1]; 4.69 µM (active) in [2]; 1.3 µM (active) and 833 nM (active) in assay [3]; 1.69 µM (active) and 1.37 µM (active) in assay [12]; 4.11 µM (active) and 743 nM (active) in assay [4]; 2.31 µM (active) and 1.18 µM (active) in assay [5]. In addition, the Potency was 1.3 µM (active) and 935 nM (active) in assay [14]; 1.69 µM (active) and 1.93 µM (active) in assay [7]; 3.72 µM (active) in assay [8]; 1.51 µM (active) and 863 nM (active) in assay [15]; 3.26 µM (active) and 1.48 µM (active) in [16]; 3.66 µM (active) and 1.18 µM (active) in [17]. For the same compound, the Potency is 2.35 µM (active) in assay [18], 1.62 µM (active) in assay [11] and 5.12 µM (active) in assay [20]. Besides, in assay [9], the Potency entry was “inactive”. Moreover, the result in assay [10] was inactive.

Take `CCN1CCCC1CNC(=O)c1cc(S(=O)(=O)CC)c(N)cc1OC` (stereo not drawn): the Potency entry in [1], in assay [2], in assay [12], in [4], in assay [13] and in assay [5] was “inactive” throughout. Moreover, the Potency result in [6], in assay [19], in [14], in assay [7], in assay [8] and in assay [15] was “inactive” throughout. For the same compound, the Potency result in assay [17], in assay [9] and in assay [18] was “inactive” each time.

Consider `CN(C)CCCN1c2ccccc2CCc2ccc(Cl)cc21`, for which the Potency is 23.7 µM (active) in [1]; 0.469 µM (active) in assay [2]; 332 nM (active) and 23.7 µM (active) in assay [3]; 12.2 µM (active) and 24.6 µM (active) in assay [12]; 1.52 µM (active) and 24.4 µM (active) in assay [6]; 19.3 µM (active) and 15.5 µM (active) in assay [7]. Further, the Potency was 13.7 µM (active) and 17.4 µM (active) in assay [15]; 1.48 µM (active) in assay [16]. For the same compound, the Potency result in assay [4] and in assay [18] was “inactive” in each case. Besides, in [10], the outcome was inactive.

On to `COc1ccccc1OCC(O)CN1CCN(CC(=O)Nc2c(C)cccc2C)CC1` (stereo not drawn), for which the Potency entry in assay [1], in [2], in assay [12], in assay [4], in assay [13] and in assay [5] was “inactive” each time. Moreover, the Potency result in assay [6], in assay [19], in assay [14], in assay [7], in [8] and in assay [15] was “inactive” in each case. Moreover, the Potency result in assay [16], in [17], in assay [9] and in assay [18] was “inactive” throughout. Besides, the result in assay [10] was inactive.

With `CCOC(=O)c1ncn2c1CN(C)C(=O)c1cc(F)ccc1-2`, the Potency result in assay [1], in [2], in [3], in [12], in assay [4] and in assay [13] was “inactive” in each case. Besides, the Potency result in assay [6], in [14], in assay [7], in assay [8], in assay [15] and in assay [17] was “inactive” in each case. In assay [18], the Potency result was “inactive”. Moreover, in assay [10], the result was inactive.

For the origin of these results see PubChem BioAssay (NCATS).
